The subject of one assay is HEK293. The experiment in a line: Cytotoxic Profiling of Annotated Libraries Using Quantitative High-Throughput Screening (AID 1296008). On max response: on the % scale 0 is the no-effect control and ±100 the full control effect. Particulars: Five cell lines viability, CellTiter-Glo ATP luminescence, 48-72 h; max response: active compounds read low. The method in brief: (§1)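 Cytotoxicity was measured as CellTiter-Glo ATP luminescence, read after 10 min at room temperature. Compound treatment of the cells lasted 48 or 72 hr at 37 degrees Celsius in a qHTS format.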

Assay [1] deals with HaCat. Described as above. Particulars: Five cell lines viability, CellTiter-Glo ATP luminescence, 48-72 h; max response: active compounds read low. The procedure, abridged: as §1
For orientation: ATP-based viability assays read luminescence as a measure of living cells.

The test system of a further assay is KB-3-1. Described as above. Particulars: Five cell lines viability, CellTiter-Glo ATP luminescence, 48-72 h; max response: active compounds read low. The method in brief:
as §1

The subject of another assay is NIH3T3. The assay is described as above. As to conditions: Five cell lines viability, CellTiter-Glo ATP luminescence, 48-72 h; max response: active compounds read low. The method in brief: as §1
Assay [2] has as its system HACAT. The experiment in a line: qHTS assay to identify novel small-molecules to repurpose for Merkel cell carcinoma treatment (AID 1296009). Particulars: MCC and control cell lines, CellTiter-Glo viability, 72 h; series mostly up to 44.8 µM. The method in brief:
(§2)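 Cell viability measured by CellTiter-Glo following 72 hr compound treatment at 37 degree celsius, with NPC and MIPE libraries tested in 8- and 11-point concentration series.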

Another assay concerns HEK293T. The description is as above. Particulars: MCC and control cell lines, CellTiter-Glo viability, 72 h; at 44.8 µM (top of the series) unless noted. The method in brief:
as §2

A further assay has as its system MKL-1. The assay is described as above. As to conditions: MCC and control cell lines, CellTiter-Glo viability, 72 h; series mostly up to 46 µM. The procedure, abridged:
as §2

Records with an inconclusive call do not appear. Unmarked numbers belong to inactive results. Calls of active or inactive are those of the source. The call rests on the fitted dose curve; in most records, active means well fitted inhibition curve with a large enough effect; inconclusive means small, poorly fitted or top-dose-only effect; inactive means flat fitted curve, though single readings scatter.
Further: nearly all actives have a fitted effect of over 60% in size.
Potency means the concentration at half of the fitted maximal effect.

As for `CS(=O)(=O)c1ccc(-c2nnc(/C=C/c3nnc(-c4ccc(C#N)cc4)o3)n2-c2ccccc2Cl)nc1`, the Potency in the assay on HEK293 was 11.6 µM (active). Besides, the result with HaCat [1] was inactive. Also, the max response is 2.94% in the assay with KB-3-1 and -6.1% in the assay on NIH3T3. Also, the Potency result in the assay on HACAT [2] is “inactive”.

For the compound `CC12CCC(OC3OC(CO)C(O)C(OC4OC(CO)C(O)C(O)C4O)C3O)CC1=CCC1C2CCC2(C)/C(=C3/COC(=O)C3)CCC12O` (stereo unspecified), the max response in the assay on HEK293 is 0.267%; in the assay on KB-3-1 it was -7.93%; with NIH3T3 it was -3.87%. For the same compound, the compound was classed as inactive in the assay with HaCat [1]. Moreover, the Potency result with HACAT [2] was “inactive”.

Consider `COC(=O)CC(C)(O)CC(=O)OCc1ccc(O[C@@H]2O[C@H](CO)[C@@H](O)[C@H](O)[C@H]2O)cc1` (stereo partly specified), for which, in the assay with HEK293, the compound was called inactive. Also, the max response in the assay with HaCat [1] is 2.19%; in the assay with KB-3-1, 4.52%; in the assay on NIH3T3, -2.06%. Besides, the outcome with HEK293T is “inactive [at 17.4 µM]”.

As to `C[C@H](CCC(=O)O)[C@H]1CC[C@H]2[C@@H]3C[C@H](O)[C@@H]4C[C@H](O)CC[C@]4(C)[C@H]3CC[C@]12C`, the max response in the assay with HEK293 was 0.0594%. Moreover, the result in the assay with HaCat [1], in the assay on KB-3-1 and in the assay with NIH3T3 was inactive.

Consider `COc1cc2occc2c(O[C@@H]2O[C@H](CO)[C@@H](O)[C@H](O)[C@H]2O)c1CCC(=O)O`, for which the compound was classed as inactive in the assay on HEK293 and in the assay on KB-3-1. Besides, the max response was 2.4% in the assay with HaCat [1] and 1.36% with NIH3T3. Moreover, the outcome with HEK293T is “inactive [at 17.4 µM]”.

Regarding `COC(=O)C1(C)c2[nH]c3ccccc3c2CCN1C(=O)CCl` (stereo unspecified), the Potency in the assay on HEK293 is 7.31 µM (active); in the assay on KB-3-1 it was 20.6 µM (active).

Take `C=C1C(=O)O[C@@H]2[C@H]1CCC(C)=C1CCC(=O)O[C@]12C`: the Potency in the assay on HEK293 was 14.6 µM (active). Moreover, in the assay on KB-3-1, the max response is -23.5%.

`O=c1[nH]ccc2cc(OC3CCNCC3)ccc12`: the max response in the assay on HEK293 was -16.8%. Besides, the call in the assay with KB-3-1 was inactive.

As to `CNC(=O)c1ccccc1Nc1nc(Nc2ccc3c(c2OC)CCC[C@@H](N2CCN(CCO)CC2)C3)ncc1Cl`, the Potency in the assay on HEK293 is 5.8 µM (active); in the assay on KB-3-1 it was 13 µM (active).

Take `C=CC(=O)N1CCN(C(=O)CNc2cc(I)c(Cl)cc2O)CC1`: the Potency in the assay on HEK293 is 13 µM (active); in the assay on KB-3-1, 20.6 µM (active). In addition, the compound was classed as inactive with HaCat [1]. In addition, the Potency entry with HACAT [2] is “inactive”.

For the compound `CCS(=O)(=O)N1CCN(c2ccc(Nc3ncc(C(N)=O)c(NC4CC4)n3)cc2)CC1`, the results for the Potency with HEK293 and with KB-3-1 were 7.31 µM (active) and 5.17 µM (active), respectively.

Take `CC(C)(C#N)c1ccc(N2C(=O)OCc3cnc4ccc(-c5cnc6ccccc6c5)cc4c32)cc1`: the values for the Potency with HEK293 and in the assay with KB-3-1 were 7.31 µM (active) and 6.51 µM (active), respectively.

Take `CC(C)C(CO)Nc1nc(Nc2cc(N)cc(Cl)c2)c2ncn(C(C)C)c2n1` (stereo unspecified): the Potency in the assay with HEK293 is 16.4 µM (active); with KB-3-1, 10.3 µM (active); with NIH3T3, 3.66 µM (active).

Take `CNC(=O)c1cc(Oc2ccc3nc(N[C@@H]4CCCC[C@H]4O)sc3c2)ccn1`: in the assay with HEK293, the Potency is 16.4 µM (active). In the assay with HaCat [1], the compound was classed as inactive. Also, in the assay with KB-3-1, the max response was -18.3%. In addition, the Potency entry in the assay with HACAT [2] was “inactive”.

As to `CC(C)[C@@](C)(O)[C@@H]1CN(c2nc(-c3[nH]nc4ncccc34)c(F)cc2Cl)CCN1`, the Potency in the assay with HEK293 was 13 µM (active); with KB-3-1 it was 20.6 µM (active).

Regarding `Nc1nc(Nc2ccc(S(N)(=O)=O)cc2)n(C(=S)Nc2c(F)cccc2F)n1`, the Potency in the assay with HEK293 is 8.2 µM (active); with KB-3-1 it was 1.3 µM (active).

In the case of `COC(=O)N[C@@H](C)CNc1nccc(-c2cn(C(C)C)nc2-c2cc(Cl)cc(NS(C)(=O)=O)c2F)n1`, in the assay with HEK293, the Potency was 11.6 µM (active). In addition, the max response in the assay on KB-3-1 is -3.34%.

Regarding `CC(O)c1cc(C(=O)N[C@@H](C)Cn2ccc(-c3ccc(C#N)c(Cl)c3)n2)n[nH]1` (stereo partly specified), the Potency in the assay on HEK293 was 18.4 µM (active). The max response in the assay with KB-3-1 was -27.8%.

Turning to `O=C(c1cccc(Cl)c1F)N1CCN(Cc2cccc(Nc3nccs3)n2)CC1`, the Potency in the assay on HEK293 was 1.03 µM (active); with KB-3-1 it was 1.16 µM (active).

In the case of `C/C=C/c1ccc(O[C@@H]2O[C@H](CO)[C@@H](O)[C@H](O)[C@H]2O)c(OC)c1`, the Potency in the assay on HEK293 is 11.4 µM (active). The max response with KB-3-1 was -6.82%.

With `O=C(NCc1cccc(O)c1)Nc1nc(-c2ccncc2)cs1`, the values for the max response in the assay on HEK293 and with KB-3-1 were -21.2% and -3.25%, respectively.

`CCN(CC)CCN(Cc1ccc(-c2ccc(C(F)(F)F)cc2)cc1)C(=O)Cn1c(SCc2ccc(F)cc2)nc(=O)c2c1CCC2`: the Potency with HEK293 is 3.66 µM (active); in the assay on KB-3-1, 20.6 µM (active); in the assay on NIH3T3, 4.61 µM (active).

As for `CC(=O)NC[C@H]1CN(c2ccc(N3CCN(C(=O)CO)CC3)c(F)c2)C(=O)O1`, in the assay with HEK293, the Potency was 13 µM (active). Moreover, in the assay on KB-3-1, the max response was -17.1%.

With `N#Cc1ccc(-c2cnc3[nH]cc(NC(=O)c4cccnc4)c3c2)cc1`, the Potency in the assay on HEK293 is 8.2 µM (active). Also, the max response with KB-3-1 was -24.8%.

In the case of `O=C(CO)[C@@H](O)[C@H](O[C@@H]1O[C@H](CO)[C@H](O)[C@H](O)[C@H]1O)[C@H](O)CO`, the outcome in the assay on HEK293 and with HEK293T was inactive. Moreover, the figures for the max response in the assay with HaCat [1] and in the assay on KB-3-1 were -14% and 5.5%, respectively.

As to `C[C@@H](Oc1cc(-n2cnc3ccc(OC4CCN(C)CC4)cc32)sc1C(N)=O)c1ccccc1C(F)(F)F`, the values for the Potency in the assay with HEK293, in the assay on KB-3-1 and with NIH3T3 were 0.0411 µM (active), 0.0092 µM (active) and 5.8 µM (active), respectively.

As to `COc1c(Nc2ncc(Cl)c(N[C@H]3[C@@H](C(N)=O)[C@@H]4C=C[C@H]3C4)n2)ccc2c1CC[C@@H](N1CCOCC1)CC2`, the Potency with HEK293 was 3.66 µM (active); with KB-3-1 it was 18.4 µM (active).

Turning to `Cc1ccc(N)cc1O`, the Potency in the assay on HEK293 is 43.3 µM (active); with MKL-1, 6.11 µM (active). Also, in the assay on HaCat [1], the compound was classed as inactive. Besides, the max response in the assay on KB-3-1 is -6.12%. In addition, the Potency entry in the assay on HACAT [2] is “inactive”.

Consider `CNC12CC3C[C@@](C)(C1)C[C@](C)(C3)C2`, for which, in the assay with HEK293, the max response was -16.8%. Further, the compound was classed as inactive in the assay with KB-3-1.

Turning to `C[C@@H]1O[C@@H](O[C@H]2[C@H](O[C@H]3CC[C@@]4(C)C(CC[C@]5(C)C4C=C[C@]46OC[C@@]7(CCC(C)(C)C[C@H]74)[C@@H](O)C[C@]65C)[C@]3(C)CO)O[C@H](CO)[C@@H](O)[C@@H]2O[C@@H]2O[C@H](CO)[C@@H](O[C@@H]3O[C@@H](C)[C@H](O)[C@@H](O)[C@H]3O)[C@H](O)[C@H]2O)[C@H](O)[C@H](O)[C@H]1O` (stereo partly specified), the Potency in the assay on HEK293 was 3.9 µM (active). Moreover, in the assay on KB-3-1, the max response is -30.1%.

Source of the values: PubChem BioAssay (NCATS).
